B1: design_615_ab801fab-270b-4f6a-b2b5-83c165df418c_2317_dldesign_0_cycle1_af2pred (protein)
chain: GAARMAAAGAQAAALAAELPAAVDPMLEGILNPETREAHEAEARAIARALDPENAEELWARVLRAAMGLLLAQGLARA
B2: design_616_e8336982-fa4d-4d7c-b06f-9007953e1994_26_dldesign_0_cycle1_af2pred (protein)
chain: SLEEAAAQAQALVDQATALGAQDYASASQGIALLAEAAKLVEEAGLPPETAAAIMAAINAALATVSKNAAAFVAA
B3: design_615_ab801fab-270b-4f6a-b2b5-83c165df418c_2173_dldesign_0_cycle1_af2pred (protein)
chain: LTPEEKQKLIEEGTELRNKGAALANQAMLAAAAGDKATAKELMAKAKEYFDKAIELYEKAGDEKKAESVKKLKDTLTSAFEAQLAA
B4: design_615_ab801fab-270b-4f6a-b2b5-83c165df418c_1027_dldesign_0_cycle1_af2pred (protein)
chain: KEALEKAKKEAEKILKEAAEKVSPEVAKYVEEAAKQPTIEEMIHKVLLAAAKAGQVNLEDGKILLEAAEKIAAIYKKAKEE
B5: design_615_ab801fab-270b-4f6a-b2b5-83c165df418c_1064_dldesign_0_cycle1_af2pred (protein)
chain: AREQAQQALDFALANAQLIAQRRGEAGKRLAELVQKALEADEEEALKYLEEAIRLAEELAKDPAVAALARAAILALREARRLLE
B6: design_616_e8336982-fa4d-4d7c-b06f-9007953e1994_328_dldesign_0_cycle1_af2pred (protein)
chain: NANLQAAKVALASAEATLKHADAGVAAGTISPESAKKLYELAATLAKDAAEYAKKAGDAELAKKAEELAKEAKAKAEEMAAKAAA
B7: design_616_e8336982-fa4d-4d7c-b06f-9007953e1994_173_dldesign_0_cycle1_af2pred (protein)
chain: MEEKSKELKKKLEEAKKIAKEDPEKGAELAAEAAKEAAEAGDFGSAGEAIVLIAKMGTPKASRELAEASRYLIAAIRAA
B8: design_615_ab801fab-270b-4f6a-b2b5-83c165df418c_1266_dldesign_0_cycle1_af2pred (protein)
chain: AAALEEAKAQLKKLAEELLEKSKEAAKLGSDAAIAVTSKYVAKGSALLVQYPEVSSEPLVEAVKEASKLIKEA
B9: design_616_e8336982-fa4d-4d7c-b06f-9007953e1994_361_dldesign_0_cycle1_af2pred (protein)
chain: AAAQAKALAAQAKAAIESGSLSPGEVARLAVKAGAYAMAAANADPSIAAEMQALAQDLFAKVDEYIAKVAA
B10: design_615_ab801fab-270b-4f6a-b2b5-83c165df418c_1933_dldesign_0_cycle1_af2pred (protein)
chain: ALQGALRSAAALLRNAAESEDPESREKLLDVAADLAAYAATLDPAAGAALAAAVEEARREGPEGARRAAELAAALAAA
B11: design_616_e8336982-fa4d-4d7c-b06f-9007953e1994_177_dldesign_0_cycle1_af2pred (protein)
chain: AGQATYNAAKAMAKSAAAMYLAGKYEDAEKVYQVAVDLAQSLIADPASKAQGEKALAYAKETYAKAKAEAEKKAA
B12: design_615_ab801fab-270b-4f6a-b2b5-83c165df418c_1763_dldesign_0_cycle1_af2pred (protein)
chain: EELVERLRLMRDVVAAALAAAGLDADAFAALLEAAAAAAREDPARAVELLARVAERAEELAAKASPLQRGVLRFAVTVARGAAAALA
B13: design_615_ab801fab-270b-4f6a-b2b5-83c165df418c_776_dldesign_0_cycle1_af2pred (protein)
chain: MEEAEEAYREAEEIKRETKAKAEAGTLTAQEAMEALARLEELREKLRELAEEEGEEAEEYYREVNEYAVEVSRIANAVFAAERAA
B14: design_615_ab801fab-270b-4f6a-b2b5-83c165df418c_1818_dldesign_0_cycle1_af2pred (protein)
chain: DPRAAASQALAAATADALLARLGELAGADVADRLRALLAGDAASKAEAARLARALAEEWRARNPAAAAALYGIAVLAESLAA
B15: design_615_ab801fab-270b-4f6a-b2b5-83c165df418c_1262_dldesign_0_cycle1_af2pred (protein)
chain: KEAAEKAAEKKAEEIKKIAEIAGGAVSPEDAAKIKKEAEEKIEELKKFAKESTPEEAEKYGQELVLEFSQSATKVMVAAAKAA
B16: design_616_e8336982-fa4d-4d7c-b06f-9007953e1994_74_dldesign_0_cycle1_af2pred (protein)
chain: EKEAQEKREKAKKLIEEIKKLAKEVAANPAISGMLNQLAKAAETAAANSSPEQGLKNAEKWLEIGKEAAKTAAA
B17: design_615_ab801fab-270b-4f6a-b2b5-83c165df418c_806_dldesign_0_cycle1_af2pred (protein)
chain: AAQAQAIEQLEKLIETAKELAKERPEEKEEILGKAHETAGQVLTLIAKGLQDPATAEQALKLAQAKLKEMEKKLKEAKA
B18: design_615_ab801fab-270b-4f6a-b2b5-83c165df418c_1575_dldesign_0_cycle1_af2pred (protein)
chain: GEEEEKKKKEKFEEAAEKVNKGLALASQAALADPKYQPVLAKVVELAKEAEKLKKEGKAEEALKKAEEAYEVAKKALAAVKAA
B19: design_615_ab801fab-270b-4f6a-b2b5-83c165df418c_1179_dldesign_0_cycle1_af2pred (protein)
chain: SPTEIAGKAVREIQELTEQAIANPETAEQLAAEAKKVAEEAGKKTGEGLAQLLKNVAAQREKEVQAALAA
B20: design_615_ab801fab-270b-4f6a-b2b5-83c165df418c_2496_dldesign_0_cycle1_af2pred (protein)
chain: GEKEELIKKAEEKAAKAKEYEAKAKAAAADPAKAVEYYNKALYLYLEAAKLASKADPELAKKYSDEANKVAKKAIEAAKAA
B21: design_615_ab801fab-270b-4f6a-b2b5-83c165df418c_2495_dldesign_0_cycle1_af2pred (protein)
chain: GEAEAKFAEALALLDRAEELAKGGDAAQLAEASALLTQAIELATQVSPEKRAEISRRAAEISKRLLAQLAA
B22: design_616_e8336982-fa4d-4d7c-b06f-9007953e1994_392_dldesign_0_cycle1_af2pred (protein)
chain: AEAYQKALATAEKLLAQGQAGLADPSNAEALEKGAQGYFLLAALYPEKREEYVAKGEALYKKAEEARAAQAA
B23: design_615_ab801fab-270b-4f6a-b2b5-83c165df418c_2359_dldesign_0_cycle1_af2pred (protein)
chain: MEEDVALLRDIARLGRESLERARAGTAAEAERALADFTAAADAAIARLAPGEGAALLAANMRARFAAEMRAVAAAKAA
B24: design_615_ab801fab-270b-4f6a-b2b5-83c165df418c_2427_dldesign_0_cycle1_af2pred (protein)
chain: AMEAAKAAAKAAAAAAAAAGLTDLAAEIAAAAKEAEETGIEGANRLMGLAARYAVQHPALNAAMSALIEAAGAYIAEAA
B25: design_615_ab801fab-270b-4f6a-b2b5-83c165df418c_1665_dldesign_0_cycle1_af2pred (protein)
chain: MEEEKEKEKYIKELKKAAEEAIKTAKEAAKLDPKAGGALLKYVEASGKQALENAEKGDLETAKNQLEFMKQVLEIAKGTLAALKAA
B26: design_615_ab801fab-270b-4f6a-b2b5-83c165df418c_1881_dldesign_0_cycle1_af2pred (protein)
chain: ALAAELAREALRAEAERIAAAKLAEAKAGTPETAQAQAAYLVSLAEEHPETAGIYLGAAAQIHAVLIAKTA
B27: design_615_ab801fab-270b-4f6a-b2b5-83c165df418c_2088_dldesign_0_cycle1_af2pred (protein)
chain: DTERKLALLQEAIVKLTEALAAYNTDPATGRALAREAAELLKEAGLEEAAELARKAAEDPENGFEYARRALGLVTKAYIELSR
B28: design_615_ab801fab-270b-4f6a-b2b5-83c165df418c_1174_dldesign_0_cycle1_af2pred (protein)
chain: ADEEDLAAAKKRLEDTKKLVEINLTMANQGPLGAKAAIASLNTQIKVLEAAKKAATPAAQPELDKAIAIAKAALAEAKAKAAA
B29: design_615_ab801fab-270b-4f6a-b2b5-83c165df418c_2413_dldesign_0_cycle1_af2pred (protein)
chain: AAAALAAEALALREKGVAAAKAGRYALARNYFLQALITAGASPATIQAVVRALAAGAADPSTAPAAVAHADATVTAAAAAVAAA
B30: design_615_ab801fab-270b-4f6a-b2b5-83c165df418c_1854_dldesign_0_cycle1_af2pred (protein)
chain: LRERAESNLAFAQTALEAAKQAKAAGAPQSLVQGLANIAERAAQLAIEEAAKDPALAPLAEEAKKVAEEAKKVAA
B31: design_615_ab801fab-270b-4f6a-b2b5-83c165df418c_2322_dldesign_0_cycle1_af2pred (protein)
chain: AQAEVKAKAEKLIEELIKASSEVVAAAAKAGDGESAVEANKAASEAIKKIKAAAKAGDLEAAKKAAEEGMKKLKELKAKVEAK
B32: design_615_ab801fab-270b-4f6a-b2b5-83c165df418c_1187_dldesign_0_cycle1_af2pred (protein)
chain: AAAEEVARRGASALAAGQNLIEMAKAASPEAAAVATAALAQAKALLAQGTPEAAEQAQQVINDAMAQVSKIMIAAA
B33: design_615_ab801fab-270b-4f6a-b2b5-83c165df418c_2473_dldesign_0_cycle1_af2pred (protein)
chain: SPEALTAAVRAEGDALLAEAEATAAADPEAGKAAYEAAIRRLLGLAARLLQESPAAAQAALDRAVELAAKLEEL
B34: design_615_ab801fab-270b-4f6a-b2b5-83c165df418c_1503_dldesign_0_cycle1_af2pred (protein)
chain: AAALAAAQAAAGATALETLEVASKAAKAGSPEVAAEANKLAQQATQLAQQAAQGDLATAKAQLAAIQKLLAQAKELLKK
B35: design_615_ab801fab-270b-4f6a-b2b5-83c165df418c_921_dldesign_0_cycle1_af2pred (protein)
chain: SAALKAALAALDAAEKAAEAADPEVAAIVRATREAVKKAPDEVAAKAAQMATAIESLAKAGFVASARATARNLLAYVSAAVAAAE
B36: design_615_ab801fab-270b-4f6a-b2b5-83c165df418c_863_dldesign_0_cycle1_af2pred (protein)
chain: AQAAEAALRTAEAVVRRAEEAIARGASPEELRALAKLAEVVAESLLAVAKTASPEQAKRLEEAAERARRAAEEARRAAERLEREAA
B37: design_615_ab801fab-270b-4f6a-b2b5-83c165df418c_1097_dldesign_0_cycle1_af2pred (protein)
chain: SEAMKTAGAKILTATAASLERQLAEARANPGELRPRAAALAQLAAQLAESAKAIGDEETAARLAAISAEAAALAA
B38: design_615_ab801fab-270b-4f6a-b2b5-83c165df418c_1773_dldesign_0_cycle1_af2pred (protein)
chain: SETAEEARRAVERLKEAAKKLAKAGTPEHAGYAEGLVTTTTALVERLLAAGREEEALRAARRALERAERLLKKALA

biological target: CD276, Q5ZPR3
Sequence (Q5ZPR3 whole entry): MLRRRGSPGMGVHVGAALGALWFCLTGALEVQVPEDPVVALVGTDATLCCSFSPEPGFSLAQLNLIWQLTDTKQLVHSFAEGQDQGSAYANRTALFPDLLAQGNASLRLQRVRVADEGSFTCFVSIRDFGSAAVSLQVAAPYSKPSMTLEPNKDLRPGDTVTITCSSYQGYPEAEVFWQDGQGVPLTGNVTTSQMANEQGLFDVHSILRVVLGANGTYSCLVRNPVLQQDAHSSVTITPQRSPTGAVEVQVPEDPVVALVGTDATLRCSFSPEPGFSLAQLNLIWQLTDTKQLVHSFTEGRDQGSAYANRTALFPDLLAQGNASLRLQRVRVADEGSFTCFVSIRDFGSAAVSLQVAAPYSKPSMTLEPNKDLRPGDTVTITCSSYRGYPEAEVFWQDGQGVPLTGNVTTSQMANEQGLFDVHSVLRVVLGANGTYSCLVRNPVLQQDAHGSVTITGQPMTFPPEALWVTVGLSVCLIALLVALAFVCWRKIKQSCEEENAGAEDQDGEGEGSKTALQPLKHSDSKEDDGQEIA

Binding in a display sort, inactive:
B1 not found
B2 not found
B3 not found
B4 not found
B5 not found
B6 not found
B7 not found
B8 not found
B9 not found
B10 not found
B11 not found
B12 not found
B13 not found
B14 not found
B15 not found
B16 not found
B17 not found
B18 not found
B19 not found
B20 not found
B21 not found
B22 not found
B23 not found
B24 not found
B25 not found
B26 not found
B27 not found
B28 not found
B29 not found
B30 not found
B31 not found
B32 not found
B33 not found
B34 not found
B35 not found
B36 not found
B37 not found
B38 not found

Reference: PMC13494018
